From PubChem BioAssay AID434970 (Sanford-Burnham Center for Chemical Genomics, 2010) come the findings set out here.

The campaign covered roughly 11,000 compounds. About 310 (2.8%) were called active. No stated cut-off is given here; in the data, active means activity change below about -85%; inactive means the rest. For the sample, actives were picked, then their nearest neighbours and some compounds at random.

The subject of this assay is intestinal alkaline phosphatase [Mus musculus]. The assay is described as follows: mouse intestinal phosphatase enzyme activation – biochemical, luminescence, single concentration, confirmation (AID 434970). As to conditions: purified mouse IAP, CDP-Star luminescence, 30 min, at 10 µM; activation factor: measured here: IAP activation factor, stronger effect = higher value; activity change, negative = activation: stronger effect = lower value.
Turning to `Cc1oc(-c2cccs2)nc1CSCC(=O)NC1CC1`, the activation factor worked out at 0.893 and the activity change, negative = activation was 10.8% (inactive).

`Fc1ccc(OCc2nn3cnnc3s2)cc1`: the activation factor was 0.923 and the activity change, negative = activation is 7.75% (inactive).

On to `CCOC(=O)c1c(N)sc(C(N)=O)c1C`, for which the activation factor was 1.01 and the activity change, negative = activation is -0.6% (inactive).

Consider `Cc1ccc(C)c(CN2CCC(CNC(=O)Nc3ccc(F)c(Cl)c3)CC2)c1`, for which the activation factor was 1.98 and the activity change, negative = activation was -97.9% (active).

Consider `CCCCN1CC[C@@H]2C=CC[C@H](C(=O)OC)[C@@H]2C1=O`, for which the activation factor stood at 0.952 and the activity change, negative = activation was 4.85% (inactive).

As for `S=C(NCc1ccccc1)Nc1cccc(Cl)c1`, the activation factor amounted to 1.4 and the activity change, negative = activation was -40.5% (inactive).

Regarding `CCOc1ccc(-c2cc(CCCC(=O)NCCc3ccccc3)no2)cc1`, the activation factor turned out to be 1.07 and the activity change, negative = activation was -6.9% (inactive).

Consider `COc1ccc(C2C(C#N)=C(N)N(c3sc4c(c3C#N)CCCC4)C3=C2C(=O)CC(C)(C)C3)cc1OC` (configuration not stated), for which the activation factor amounted to 0.851 and the activity change, negative = activation was 14.9% (inactive).

For `Cn1c(CNC(=O)Nc2cccc(Cl)c2)nnc1SCc1ccccc1`, the activation factor was determined as 1.52 and the activity change, negative = activation is -52% (inactive).

As to `CC(=O)N1CCN(c2ccc(NCc3ccc(C)cc3)cc2)CC1`, the activation factor came out at 1.09 and the activity change, negative = activation is -9.45% (inactive).

Regarding `COc1cccc(-c2cc(C(=O)Nc3cc(C)nn3-c3ccccc3)no2)c1`, the activation factor amounted to 1.1 and the activity change, negative = activation is -10.2% (inactive).

For the compound `O=C(Nc1ccc(Br)cc1)Nc1ccccc1F`, the activation factor was determined as 1.81 and the activity change, negative = activation is -81.1% (inactive).

Regarding `CC(NC(=O)Nc1ccc(Cl)cc1)C(c1cccs1)N1CCOCC1` (configuration not stated), the activation factor stood at 1.71 and the activity change, negative = activation was -71.1% (inactive).

Turning to `O=C(c1ccc(C(=O)N2CCOCC2)nc1)N1CCOCC1`, the activation factor came out at 1.09 and the activity change, negative = activation was -8.9% (inactive).

Consider `CSc1ccccc1NC(=O)Nc1cccc(Cl)c1`, for which the activation factor is 1.48 and the activity change, negative = activation was -48.5% (inactive).

Regarding `O=C(Cc1ccccc1Cl)Nc1cccc(S(=O)(=O)N2CCCCCC2)c1`, the activation factor was 1.61 and the activity change, negative = activation is -60.6% (inactive).

Consider `S=C(NCCC(c1ccccc1)c1ccccc1)Nc1cccc(Cl)c1`, for which the activation factor worked out at 3.74 and the activity change, negative = activation was -274% (active).

Take `Cc1cccc(OCCCSc2nc3ccccc3[nH]2)c1`: the activation factor came out at 1.13 and the activity change, negative = activation was -12.6% (inactive).

Turning to `CNC(=O)Nc1ccc(Cl)cc1`, the activation factor stood at 1.26 and the activity change, negative = activation is -26.3% (inactive).

Consider `COC(=O)C1=NN(c2ccccc2)C2(S1)SC(C(C)=O)=C(C)N2c1ccccc1` (configuration not stated), for which the activation factor was determined as 0.92 and the activity change, negative = activation was 8% (inactive).

Regarding `O=C(Nc1ccc(Cl)c(Cl)c1)Nc1cc(C(=O)N2CCOCC2)ccc1N1CCCCC1`, the activation factor was determined as 2.67 and the activity change, negative = activation was -167% (active).

In the case of `CC(C)OCCCNC(=O)C(=O)NCCCOC(C)C`, the activation factor came to 0.962 and the activity change, negative = activation is 3.8% (inactive).

For the compound `C#CCOCCOCCOCCNc1nc(N2CCN(C(=O)CCCCCCCCCCNC(=O)[C@H]([C@@H](C)CC)n3cc(CCCCCN)nn3)CC2)nc(N2CCN(C(=O)CCCCCCCCCCNC(=O)[C@H](CO)n3cc(CCCCCN)nn3)CC2)n1`, the activation factor stood at 2.51 and the activity change, negative = activation was -151% (active).

For the compound `Cc1cc(C)n(CCCN2CCC(C(=O)Nc3cccc(-c4cccc(F)c4)c3)CC2)n1`, the activation factor was found to be 3.01 and the activity change, negative = activation was -202% (active).

For `Cc1ccc(NC(=S)NC2CCCCC2)cc1S(=O)(=O)N(C)C`, the activation factor came to 1.3 and the activity change, negative = activation was -29.9% (inactive).

Turning to `COc1ccc(NC(=O)Nc2ccc3c(c2)C(=O)N([C@H](C)CO)C[C@H](C)[C@@H](CN(C)S(=O)(=O)c2ccc(OC)cc2)O3)cc1`, the activation factor was determined as 1.77 and the activity change, negative = activation is -77.3% (inactive).

As to `CCc1ccc(NC(=O)C2CCN(S(=O)(=O)c3ccc4c(c3)CC(C)N4C(C)=O)CC2)cc1` (configuration not stated), the activation factor worked out at 1.49 and the activity change, negative = activation was -48.7% (inactive).

Consider `COc1ccccc1NC(=S)NCCC(c1ccccc1)c1ccccc1`, for which the activation factor was 1.39 and the activity change, negative = activation is -38.9% (inactive).

As to `CC(=O)c1cccc(NC(=O)Nc2ccc(C(=O)N3CCOCC3)cc2)c1`, the activation factor was 1.06 and the activity change, negative = activation is -6.35% (inactive).

For the compound `Cc1ccccc1NC(=S)NC(NC(=O)c1ccccc1C)C(Cl)(Cl)Cl` (configuration not stated), the activation factor was 2.07 and the activity change, negative = activation was -107% (active).

`CCc1nnc(NC(=O)C2CCCN2C(=O)Nc2ccccc2OC)s1` (configuration not stated): the activation factor was 1.12 and the activity change, negative = activation was -12.2% (inactive).

Consider `CC(C)C(=O)Nc1ncc(C(F)(F)F)cc1Cl`, for which the activation factor is 1.02 and the activity change, negative = activation was -2.1% (inactive).

Take `Cc1[nH]c2ccccc2c1C(=O)COC(=O)C1CC(=O)N(Cc2ccco2)C1` (configuration not stated): the activation factor worked out at 1.14 and the activity change, negative = activation is -13.6% (inactive).

Turning to `CCOc1ccc(NC(=O)N2CCC(C(=O)c3ccc(F)cc3)CC2)cc1`, the activation factor came to 1.07 and the activity change, negative = activation is -7.1% (inactive).

With `CCCCCCNC(=O)N[C@@H](C(=O)NCCC[C@H]1CN2C(=NC[C@@H]2Cc2ccccc2)N1CCc1cccc(OC)c1)C(C)C`, the activation factor came to 3.11 and the activity change, negative = activation was -211% (active).

`Cc1cc2cc(CNC(=S)NCc3ccccc3)ccc2n1C`: the activation factor was determined as 1.2 and the activity change, negative = activation is -20% (inactive).

`O=C(C[C@H]1C[C@H](C(=O)N2CCCCC2)[C@@]2(CCc3ccccc3)c3[nH]c4cc(-c5ccco5)ccc4c3CCN2C1=O)NCc1ccco1`: the activation factor turned out to be 1.16 and the activity change, negative = activation is -16.1% (inactive).

Take `O=C(Nc1nc(-c2cccs2)cs1)c1ccc(Cl)cc1`: the activation factor came to 0.793 and the activity change, negative = activation was 20.7% (inactive).

As to `O=C(Nc1cccn(Cc2ccc(F)cc2)c1=O)NC1CCCCC1`, the activation factor is 0.962 and the activity change, negative = activation was 3.75% (inactive).

As to `CN1CCN(S(=O)(=O)c2ccc(SCCOc3ccccc3)nc2)CC1`, the activation factor came out at 0.96 and the activity change, negative = activation was 4% (inactive).

For the compound `O=C(Nc1cc(Cl)cc(Cl)c1)Nc1cnccn1`, the activation factor was 1.97 and the activity change, negative = activation is -96.5% (active).
